Results filed as inconclusive are left out. The source made the active and inactive calls. Calls come from the whole dose curve; as a rule, active = well fitted inhibition curve with a large enough effect; inconclusive = small, poorly fitted or top-dose-only effect; inactive = no such curve, though single readings can be large or run the other way.
Potency is the fitted concentration of half-maximal effect.

For this assay, the target named is Furin (Homo sapiens) (UniProt P09958). In words: Furin counterscreen qHTS for Zika virus inhibitors (AID 1347149).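 For activity change, negative = inhibition: purified recombinant full-length human furin enzyme at 5 nM; fluorescence gain from furin cutting a BOC-RVRR-AMC peptide substrate over 15 min; top concentration of the series differs between compounds; plate controls were no-inhibitor control for no effect and no-enzyme control for full effect.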 Note: nearly all actives have a fitted effect of over 70% in size. The note with it: furin enzymatic counterscreen, fluorogenic substrate; series mostly up to 57.5 µM; activity change, negative = inhibition: at the top concentration. In outline: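 Fluorogenic cleavage of BOC-RVRR-AMC (2 microM final, Km ~15 µM) was monitored (ex 340, em 450 nm) at 37C after 15 min RT preincubation of 5 nM furin with compounds in HEPES pH 7.0 buffer with CaCl2 and Triton X-100. Percent inhibition was fitted to a 4-parameter Hill curve.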
Furin (Homo sapiens), sequence (P09958 whole entry, looked up): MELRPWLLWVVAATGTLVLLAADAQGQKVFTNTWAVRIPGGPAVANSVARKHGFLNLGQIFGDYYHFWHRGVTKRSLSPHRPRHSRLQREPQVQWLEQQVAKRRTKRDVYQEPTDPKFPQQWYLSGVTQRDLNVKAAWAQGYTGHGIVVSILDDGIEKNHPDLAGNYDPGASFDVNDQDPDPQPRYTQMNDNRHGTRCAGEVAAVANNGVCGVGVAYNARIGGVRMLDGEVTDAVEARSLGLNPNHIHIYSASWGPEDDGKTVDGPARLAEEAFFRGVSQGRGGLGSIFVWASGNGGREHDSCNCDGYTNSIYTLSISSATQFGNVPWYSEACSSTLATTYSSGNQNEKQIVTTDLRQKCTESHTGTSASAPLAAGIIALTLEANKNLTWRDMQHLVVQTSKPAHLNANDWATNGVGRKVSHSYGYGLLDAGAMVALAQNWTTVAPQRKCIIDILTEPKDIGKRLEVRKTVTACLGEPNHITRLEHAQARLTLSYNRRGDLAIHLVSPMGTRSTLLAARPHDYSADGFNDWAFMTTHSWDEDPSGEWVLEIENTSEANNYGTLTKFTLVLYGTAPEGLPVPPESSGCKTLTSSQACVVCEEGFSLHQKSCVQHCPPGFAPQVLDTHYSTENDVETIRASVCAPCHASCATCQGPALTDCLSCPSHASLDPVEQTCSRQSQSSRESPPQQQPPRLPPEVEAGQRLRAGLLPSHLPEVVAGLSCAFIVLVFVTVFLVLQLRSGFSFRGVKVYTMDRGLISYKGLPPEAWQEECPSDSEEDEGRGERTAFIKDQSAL
Turning to `COc1cc(Cl)cn2c(-c3cccc(NC4CNC4)n3)cnc12`, the Potency is 27.1 µM (active).

Regarding `OC(c1cc(C(F)(F)F)nc2c(C(F)(F)F)cccc12)C1CCCCN1` (centres undefined), the Potency is 0.961 µM (active).

`CC[C@H](C)n1cc(C)c2c(C(=O)NCc3c(C)cc(C)[nH]c3=O)cc(-c3ccc(N4CCNCC4)nc3)cc21`: the Potency was 27 µM (active).

With `CCCCC[C@H](O)C=C[C@H]1[C@H](O)CC(=O)[C@H]1CCCCCCC(=O)O`, the “activity change, negative = inhibition” value was 7.05% (inactive).

With `O=C(O)Cc1cccc(OCCCN(Cc2cccc(C(F)(F)F)c2Cl)CC(c2ccccc2)c2ccccc2)c1`, the Potency is 7.62 µM (active).

With `CCCCOCCOc1nc(-c2ccc(C(=O)O)c(F)c2)sc1C`, the Potency is 12.1 µM (active).

With `O=S(=O)(O)c1ccc2cc(N=Nc3cc(S(=O)(=O)O)c4cccnc4c3O)ccc2c1`, the “activity change, negative = inhibition” value is -12.4% [at 114 µM] (inactive).

In the case of `CC(C)c1onc(-c2c(Cl)cccc2Cl)c1COc1ccc(C=Cc2cccc(C(=O)O)c2)c(Cl)c1`, the Potency was 30.4 µM (active).

Regarding `O=C(Nc1ccccc1)Nc1ccc(-c2ccc(C(=O)[C@H]3CCC[C@H]3C(=O)O)cc2)cc1`, the Potency was 34 µM (active).

On to `c1cc(OCCN2CCCCC2)cc(-c2n[nH]c3ccc(-c4ncn[nH]4)cc23)c1`, for which the Potency is 21.5 µM (active).

Consider `Fc1ccc(C(c2ccc(F)cc2)N2CCN(CC=Cc3ccccc3)CC2)cc1`, for which the “activity change, negative = inhibition” value is -6.47% (inactive).

On to `O=C(Nc1cccc2c(=O)cc(-c3nn[nH]n3)oc12)c1ccc(OCCCCc2ccccc2)cc1`, for which the Potency is 30.4 µM (active).

With `N#CC1(c2cccc(C(=O)Nc3cc(Oc4ccc5nc(NC(=O)C6CC6)sc5n4)ccc3F)c2Cl)CC1`, the “activity change, negative = inhibition” value is -3.89% (inactive).

For `O=c1cc(-c2ccc(O)c(O)c2)oc2cc(O)cc(O)c12`, the “activity change, negative = inhibition” value is -0.287% (inactive).

Source of the values: PubChem BioAssay (NCATS).
